Data as given in ChEMBL document CHEMBL4513216, “Probing the Open Global Health Chemical Diversity Library for Multistage-Active Starting Points for Next-Generation Antimalarials” (ACS Infect Dis, 2020).
About 8,600 (12%) of roughly 69,000 compounds showed an effect of 50% or more. This excerpt belongs to a sample that is enriched for strong results.

tested on: Plasmodium berghei; experiment: Screen against P. berghei liver stage (PbLuc), transformed with Luciferase, at 10uM; format: functional, HepG2; details: tested at 10 uM

| SMILES | INHIBITION [%] |
| --- | --- |
| CN(C)c1ncc(NS(=O)(=O)c2ccc(OC(F)(F)F)cc2)cn1 | 51.6 |
| c1ccc(-c2cc(CN3CCc4cncnc4C3)on2)cc1 | -28 |
| CC1CCN(S(=O)(=O)N2CCC(Oc3cnccn3)CC2)CC1 | 19.6 |
| Cc1nc(CCCNC(=O)Nc2ccc(F)cc2F)n[nH]1 | 56.5 |
| O=C(NC1CCN(c2cccc(C(F)(F)F)n2)CC1)C1CC1 | 29 |
| CC(C)c1csc(C2CCCN(C(=O)c3ccc[nH]3)C2)n1 (stereo not given) | 59.1 |
| CCOC(C)c1noc(CN2CCN(c3ccncc3)CC2)n1 (stereo not given) | 81 |
| COCCN1C[C@H]2CCN(C(=O)Nc3ccccc3C)CC[C@H]2S1(=O)=O | 34.6 |
| Cc1nnc(C(C)Nc2cccc(COCC(F)(F)C(F)F)c2)o1 (stereo not given) | 57.4 |
| COc1ccccc1CN1C(=O)O[C@@H]2CN(S(=O)(=O)N(C)C)C[C@@H]21 | 7.97 |
| CC(O)CN(c1ccccc1)S(=O)(=O)c1cc(C(=O)O)cc2c1CCC2 (stereo not given) | 19.7 |
| CCc1noc(CNc2ccc(CC(=O)N3CCSCC3)cc2)n1 | 28.5 |
| CN(C)S(=O)(=O)N1C[C@@H]2CN(Cc3ccoc3)CCO[C@@H]2C1 | 23.6 |
| CC(=O)N1CCCN(C(=O)c2ccc(Sc3ccccn3)cc2)CC1 | -0.217 |
| CC(C)n1nc2c(cc1=O)CN(c1ncnc3ccsc13)CC2 | 86.8 |
| CCn1cc(C(=O)N2C[C@H]3CC(Oc4ccccc4)C[C@H]3C2)cn1 (stereo not given in full) | -17.715 |
| Cc1cnc(C(=O)N2CCN(c3ncc4c(n3)CCOC4)CC2)cn1 | 27.4 |
| COc1ccc(Cl)cc1CNCCCn1ccnc1 | -22.1 |
| c1cc(-c2nc(C3CCN(Cc4ccsc4)CC3)no2)ccn1 | 50.8 |
| COc1ccc(CC(=O)Nc2ccc3ncn(C(C)C)c(=O)c3c2)cc1 | 21.2 |
| O=C(CCN1C(=O)CCC1=O)Nc1ccc(Oc2ccc(Cl)cc2)nc1 | 51.1 |
| CC(C)Cc1cc(C(=O)NCCN2CCCS2(=O)=O)[nH]n1 | -36.385 |
| Cc1nc2sccn2c1C(=O)N1CCn2nc(C(=O)NC3CC3)cc2C1 | 25.5 |
| CC(C)CN1CCN(C(=O)c2ccncc2F)Cc2cccnc21 | -18.4 |
| COc1cnc(N2CCN(C)CC2)nc1-c1ccnn1C | 20.8 |
| CCc1csc(C2CCCN(C(=O)c3ccccn3)C2)n1 (stereo not given) | 14.1 |
| OCc1nnn2c1CN(Cc1cccnc1)CCC2 | 29 |
| CN(CCCOc1ccccc1Cl)C(=O)CN1C(=O)CCNC1=O | -44.2 |

| SMILES | INHIBITION [%] |
| --- | --- |
| CN(C)S(=O)(=O)N1CC[C@]2(C[C@H](OCc3ccncc3)CO2)C1 | 57.1 |
| CCCS(=O)(=O)N1CCC(NCc2c(C)nn(C)c2OC)CC1 | -10.9 |
| CC(C)C1CN(S(C)(=O)=O)CCCN1Cc1ccc(F)cc1 (stereo not given) | 24.3 |
| CC1CN(Cc2cccc(C#N)c2)CCN1c1ccc2nncn2n1 (stereo not given) | 53.5 |
| COc1c(C2CCCN2C(=O)c2ccnc(C)n2)c(C)nn1C (stereo not given) | 3.73 |
| CC(c1ccccn1)N(C)Cc1ccc(-n2cncn2)cc1 (stereo not given) | 28.5 |
| CC(c1ccco1)n1cc(-c2cc(CN3CCCC3)cs2)nn1 (stereo not given) | 5.23 |
| CCC(NC(=O)NCc1cccc(N(C)C)n1)c1cccs1 (stereo not given) | -6.46 |
| CN(C)CCN1CCOCC2(CCN(Cc3ccc[nH]3)CC2)C1 | -7.94 |
| Cc1cnn(CC(=O)N2CCCN(c3nc(C)cs3)CC2)c1 | 35.9 |
| CCn1c(Cn2cncn2)nnc1C1CCN(CC2[C@H]3CNC[C@@H]23)CC1 (stereo not given in full) | 57.1 |
| CC(C)C(C)N(C)Cc1nnc(-c2ccco2)o1 (stereo not given) | 66.9 |
| Cc1nn(C)c2c(N(C)Cc3cccs3)nc(C3CC3)nc12 | -17.2 |
| NCc1ccc(Oc2ccc(F)c(F)c2)cc1C(F)(F)F | 26.1 |
| CCn1nc(C)c2c1cnn2CC(=O)Nc1ccc(OC)cc1C | 45.4 |
| CCc1nnc(N2C[C@@H](NC(C)=O)[C@H](c3ccc(C)o3)C2)s1 | 44.3 |
| CCc1cc(C(=O)N2CCCC(c3[nH]ncc3S(C)(=O)=O)C2)no1 (stereo not given) | 24.8 |
| O=C(CN1CCCCC1Cn1cncn1)NCCc1ccsc1 (stereo not given) | -81.3 |
| Cn1cc(C(=O)NCc2cn3c(n2)CN(Cc2ccncc2)CC3)cn1 | -4.88 |
| Cn1cc(CN2CCC(c3cc(CCO)[nH]n3)C2)cn1 (stereo not given) | 39.8 |
| N#Cc1ccc(Cl)cc1NCC1CC1 | 47.7 |
| CCN(CC)c1nc2ccsc2c(=O)n1CCC(=O)NCc1cccs1 | 30.2 |
| Cc1cnc(CN(C)C2CCN(CCCc3ccccc3)C2)o1 (stereo not given) | -9.37 |
| COCCN1CC[C@@H](OC)[C@@H]1Cc1ccccc1 | -34.7 |
| CCCOc1ccc(Cl)cc1NC(=O)NCCC(=O)N(C)C | -5.32 |
| Cc1ccc(C)c(NC(=O)c2coc(C)n2)c1 | 62.3 |
| CN(Cc1ccccn1)C(=O)CNC(=O)N1CCc2ccccc2C1 | 21.2 |
